Tau FP inhib – tau fibrillization inhibition (FP); Potency, µM (highest dose often 57.7 µM), actives largely listed as inhibitors; AID 1468; actives 0.39% (n = 280,000); K18 P301L tau heparin fibrillization, Alexa594 FP, 6 h; further: nearly all actives have a fitted effect of over 55% in size
Target sequence (P10636 561-689 P618L limits assumed): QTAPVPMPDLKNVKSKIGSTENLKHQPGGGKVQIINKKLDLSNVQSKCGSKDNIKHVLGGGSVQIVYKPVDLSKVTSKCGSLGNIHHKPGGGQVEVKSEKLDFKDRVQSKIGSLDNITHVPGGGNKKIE
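K18 P301L tau (15 uM unlabeled/0.24 uM Alexa 594-labeled, final) + compound + heparin 20 uM final; 100 mM NaOAc pH 7; 6 hr 37 C; ThT 30 uM final added, 1 hr RT; FP ex 555/em 632 nm.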
Tau fluor counter – counter-screen for tau fibril formation inhibitors. Potency, µM (titrated, usually from 57.7 µM). actives 0.93% (n = 280,000). tau K18 P301L Alexa594 fluorescence, heparin fibrillization; further: nearly all actives have a fitted effect of over 55% in size
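Human tau K18 P301L (15 uM unlabeled, 0.24 uM Alexa 594-labeled) in 100 mM sodium acetate pH 7 with 20 uM heparin, 6 hr at 37 C. ThT 30 uM added, 1 hr ambient; Alexa 594 FP and total fluorescence read at 555/632 nm.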
Coupling enz – inhibits coupling enzyme system, counter-screen for aldolase hits; coupling enzyme system counterscreen, AmpLite Red fluorescence; activity change, negative = inhibition, % at 58.2 µM, hits read low; actives 0.67% (n = 290,000); in the data active means activity change below about -30%
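First, compound is pin-transferred into glyceraldehyde-3-phosphate coupling-enzyme reagent at 57.5 uM final and held 10 min at RT. Next, substrate, coupling system and AmpLite Red are added. After 20 min RT, fluorescence (525/598 nm) is read.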
Tau ThT inhib – blocks human tau fibril formation measured by thioflavin T; P10636; recombinant tau K18 P301L (four-repeat tau fragment), heparin-induced fibrillization, ThT fluorescence; Potency, µM (top dose mostly 57.4 µM), usual class: inhibitors; actives 2.1% (n = 270,000); AID 1460; further: nearly all actives have a fitted effect of over 55% in size
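Heparin-induced (20 uM) aggregation of recombinant human K18 P301L tau, 15 uM unlabeled with 0.24 uM labeled, pH 7 acetate buffer, 6 hr at 37 C with compound. Fibrils quantified by 30 uM ThT fluorescence after 1 hr ambient incubation.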
Sfp inh – inhibitors of Bacillus subtilis Sfp phosphopantetheinyl transferase. Q9F4F7. Biochemical Sfp PPTase activity, qHTS. Potency, µM, hits mostly inhibitors. actives 3.5% (n = 310,000);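 further: the enzyme is Sfp with the accession as filed and its product quenches rhodamine fluorescence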
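Reaction rates are the 30-min fluorescence difference (ex 525, em 598 nm) in wells containing 15 nM Sfp, 5 uM rhodamine-CoA and 12.5 uM BHQ-2-YbbR at pH 7.6 with 10 mM MgCl2.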
Numbers stand for hits; ! = repeats disagree; [ ] = another dose, or the depositor's remark. Most compounds without a hit are left out; they make up all but 5.2% or so of the library. Unless noted, the call rests on the fitted dose curve; in most records, active means well fitted curve in the direction sought with a large enough effect; inconclusive means small, poorly fitted or top-dose-only effect, or another doubt; inactive means no such curve, though single readings can be large; an effect the other way counts as inactive or inconclusive.

`COc1ccc(C(=O)NCCCN2CCOCC2)cc1` gave Coupling enz inactive and Sfp inh inactive.
Screening CC(C)CCN1NC2(CCCC(C)C2)NC1=S (stereo not drawn) returned Tau FP inhib inactive, Tau fluor counter inactive, Coupling enz inactive, Tau ThT inhib inactive and Sfp inh 70.8µM.
`Cc1ccc(OC(C)C(=O)Nc2ccccc2C(=O)NCc2cccnc2)cc1C` (stereo not drawn) gave Sfp inh inactive.
Screening O=S(=O)(Nc1ccc(-c2csc(-c3ccccc3)n2)cc1)c1ccc(F)cc1 returned Tau FP inhib 11.2µM, Tau fluor counter inconclusive, Coupling enz inactive, Tau ThT inhib inactive and Sfp inh inactive.
For COc1ccc(Br)cc1CNC(=O)C1CCN(c2nnc(-n3cccc3CNc3ccc(C)cc3)s2)CC1 the results were Tau FP inhib inactive, Tau fluor counter inactive and Tau ThT inhib inactive.
COc1cccc(CN2CCN(C(=O)c3cccc(OC)c3)CC2)c1 was read as Coupling enz inactive and Sfp inh 79µM.
`O=C(Nc1nc2cc3c(cc2s1)OCCO3)c1ccc(N2C(=O)CCC2=O)cc1` gave Tau FP inhib inactive, Tau fluor counter inactive, Coupling enz inactive and Sfp inh 14µM.
For CCN(CC)S(=O)(=O)c1cccc(NC(=O)C2SC(=Nc3ccc(C)cc3C)C(C(=O)NCC3CCCO3)=C2N)c1 (stereo not drawn) the results were Tau FP inhib inconclusive, Tau fluor counter 13µM[quencher], Coupling enz inactive, Tau ThT inhib inactive and Sfp inh inactive.
For Oc1ccc(N2CCN(c3ccnc4cc(Cl)ccc34)CC2)cc1 the results were Coupling enz inactive and Sfp inh inconclusive.
CCOC(=O)c1cc(-c2ccc(C)cc2)n(CCC(=O)Nc2nc3c(C)cccc3s2)c1C was read as Tau FP inhib inconclusive, Tau fluor counter inactive and Tau ThT inhib inactive.
For CC(=O)N1CCN(c2nc(-c3ccco3)c3c(c2C#N)CC(C)(C)SC3)CC1 the results were Tau FP inhib inactive, Tau fluor counter inactive, Coupling enz inactive, Tau ThT inhib inconclusive and Sfp inh 45µM.
Cc1oc(-c2nc3ccccc3n2C)cc1C(=O)c1ccccc1 was read as Tau FP inhib inconclusive, Tau fluor counter inactive, Coupling enz inactive, Tau ThT inhib inconclusive and Sfp inh 22µM.
Screening Cc1ccc(C(=O)Nc2nc(=O)n(C(=O)c3ccccc3Cl)s2)cc1 returned Tau FP inhib inconclusive, Tau fluor counter inactive, Coupling enz inactive, Tau ThT inhib 13µM and Sfp inh inactive.
COc1cc2c(cc1OC)C(c1ccccc1)CN(C)CC2 (stereo not drawn) was read as Tau FP inhib inactive, Tau fluor counter inactive, Tau ThT inhib inactive and Sfp inh inactive.
For Cc1cc(O)ccc1Nc1nc2ccccc2nc1Nc1ccc(O)cc1C the results were Tau FP inhib inconclusive, Tau fluor counter 13µM[quencher], Coupling enz inactive, Tau ThT inhib 14µM and Sfp inh 56µM.
Screening COc1cccc(NC(=S)Nc2cc(C(=O)O)ccc2N2CC3CC(C2)c2cccc(=O)n2C3)c1 (stereo not drawn) returned Tau FP inhib inactive, Tau fluor counter inactive, Coupling enz inactive, Tau ThT inhib inactive and Sfp inh inactive.
`CCOC(=O)c1ccc([N+](=O)[O-])cc1NC(C)=O` gave Tau FP inhib inactive, Tau fluor counter inactive, Coupling enz inactive, Tau ThT inhib inactive and Sfp inh inactive.
`CC(C)(Sc1cc(C(C)(C)C)c(O)c(C(C)(C)C)c1)Sc1cc(C(C)(C)C)c(O)c(C(C)(C)C)c1` gave Tau FP inhib inconclusive, Tau fluor counter inactive, Coupling enz inactive, Tau ThT inhib inactive and Sfp inh inactive.
`Cc1ccc(NC(=O)CSc2nc3nccnc3c(=O)n2CCc2c[nH]c3ccccc23)cc1` gave Tau FP inhib inactive, Tau fluor counter inactive and Tau ThT inhib inactive.
For C=CCOC(=O)C1=C(C)NC(SCC(=O)Nc2nccs2)=C(C#N)C1c1cccs1 (stereo not drawn) the results were Tau FP inhib inactive, Tau fluor counter 15.8µM[quencher], Coupling enz inactive, Tau ThT inhib inconclusive and Sfp inh inactive.
`Cc1ccc(NC(=O)Nc2nnc(Cc3ccc([N+](=O)[O-])cc3)s2)cc1C` gave Tau FP inhib inconclusive, Tau fluor counter 5µM[quencher], Coupling enz inactive, Tau ThT inhib inconclusive and Sfp inh inactive.
Screening Cc1cnc(C(=O)Nc2ccccc2-c2ccc(C)o2)cn1 returned Tau FP inhib inactive, Tau fluor counter inactive, Coupling enz inactive, Tau ThT inhib inconclusive and Sfp inh 50µM.
For COc1cccc(CN2CCN(C(=O)c3ccc(-c4ccccc4)cc3)CC2)c1 the results were Tau FP inhib inactive, Tau fluor counter inactive, Coupling enz inactive, Tau ThT inhib inconclusive and Sfp inh inactive.
`Cc1nn2c(=O)cc(COC(=O)c3cccc(NC(=O)COc4ccc(C)c(C)c4)c3)nc2s1` gave Tau FP inhib inactive, Tau fluor counter inactive and Tau ThT inhib inconclusive.
For C=CCNC(=S)Nc1cccc(NC(=S)NCC=C)c1 the results were Tau FP inhib inactive, Tau fluor counter inactive, Coupling enz inactive, Tau ThT inhib inactive and Sfp inh inactive.
For COc1ccc([C@]23Cc4ccccc4C(O2)c2c(cc(-c4ccccc4)oc2=O)O3)cc1 the results were Coupling enz inactive and Sfp inh inactive.
Screening COc1ccc2nc(Cl)c(C3CC(c4ccco4)=NN3C(=O)CCCC(=O)O)cc2c1 (stereo not drawn) returned Tau FP inhib inactive, Tau fluor counter inactive, Coupling enz inactive, Tau ThT inhib inactive and Sfp inh 35µM.
Screening Cc1ccccc1NC(=O)CSc1nc2c(c(-c3ccco3)c1C#N)CCCC2 returned Tau FP inhib inactive, Tau fluor counter inactive, Coupling enz inactive, Tau ThT inhib inactive and Sfp inh inactive.
CC(C)(C)c1cc[n+](/C(C(=S)Nc2ccccc2F)=C(/[O-])c2ccc3c(c2)OCCO3)cc1 was read as Tau FP inhib inactive, Tau fluor counter inactive, Coupling enz inactive, Tau ThT inhib inconclusive and Sfp inh 20µM.
Screening O=c1c(CCc2ccccc2)nc2cnc(N3CCOCC3)nc2n1C1CC1 returned Coupling enz inactive and Sfp inh inactive.
`Cc1cccc(-n2c3nc(=O)[nH]c(=O)c-3cc3cc([N+](=O)[O-])ccc32)c1` gave Tau FP inhib inactive, Tau fluor counter inactive, Coupling enz inactive, Tau ThT inhib inconclusive and Sfp inh inactive.
Screening Cc1ccc(S(=O)(=O)NNc2ccccc2)c(C)c1 returned Tau FP inhib inconclusive, Tau fluor counter inactive, Coupling enz inactive, Tau ThT inhib 22.4µM and Sfp inh 17.8µM.
`Cc1cc(-c2nn(-c3ccccc3F)cc2CN2CCCC(CO)C2)c(C)s1` (stereo not drawn) gave Tau FP inhib inactive, Tau fluor counter inactive, Coupling enz inactive, Tau ThT inhib 7.9µM and Sfp inh inactive.
`Cc1ccc(C)c(CN2C(=O)COc3ccccc32)c1` gave Coupling enz inactive and Sfp inh inactive.
For COc1ccc(N2C3=C(CC4=C2CC(C)(C)CC4=O)C(=O)CC(C)(C)C3)cc1 the results were Tau FP inhib inconclusive, Tau fluor counter inactive, Coupling enz -48.1, Tau ThT inhib 20µM and Sfp inh 17.8µM.
COc1ccccc1/C=C1\SC(=S)N(C(C(=O)O)c2ccccc2)C1=O (stereo not drawn) was read as Tau FP inhib inactive, Tau fluor counter inactive, Coupling enz inactive, Tau ThT inhib inconclusive and Sfp inh 56µM.
Screening CC1=C(C(=O)c2ccccc2)C(c2ccc(N3CCOCC3)cc2)NC(=O)N1 (stereo not drawn) returned Tau FP inhib inactive, Tau fluor counter inactive, Coupling enz inactive, Tau ThT inhib 25µM and Sfp inh inactive.

Screening data: PubChem, National Center for Advancing Translational Sciences (NCATS)
